INS promoter inh: TRM-6 insulin promoter activity inhibition; TRM-6 cells (human fetal islet line), insulin promoter-eGFP reporter, imaging; reporter expression induced with tamoxifen; inhibition, % at 2 µM; 130,000 compounds, 0.9% hits; AID 1273;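 active = inhibition above the mean plus 3 SD, with well images judged a real hit on visual review, cut at about 60% in these data, passing the limit was not always enough; inconclusive = inhibition over the cutoff but images rejected on review; inactive = inhibition not above the cutoff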
Insulin prom up: MIN6 insulin promoter up-regulation | MIN6 insulin promoter-GFP reporter, high-content imaging; stronger effect = higher value | z-score at 5 µM | 190,000 compounds, 0.3% hits | AID 1625;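 active = z-score above 3 at 5 µM with at least 500 cells counted in the well; inconclusive = wells under 500 cells, flagged as cytotoxic or low count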
WT yeast gro inh: growth inhibition of WT yeast, mitochondrial fusion screen; 190,000 compounds, 2.1% hits; inhibition, % at 10 µM; mitochondrial fusion phenotypic screen, WT strain; in the data active = inhibition above about 58%; tested in S. cerevisiae
ROMK mod: modulates human ROMK potassium channel activity. 130,000 compounds, 2% hits. P48048. AID 1918. Tet-inducible ROMK, thallium flux fluorescence; actives lie on both sides. B-score at 10 µM;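 active = signal ratio slope over the read window, or its plate-corrected B-score, at least 3 SD from the plate mean, either direction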;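 note: B-score of the F/F0 ratio slope over 7 to 12 s after thallium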
Target sequence (P48048 whole entry, looked up): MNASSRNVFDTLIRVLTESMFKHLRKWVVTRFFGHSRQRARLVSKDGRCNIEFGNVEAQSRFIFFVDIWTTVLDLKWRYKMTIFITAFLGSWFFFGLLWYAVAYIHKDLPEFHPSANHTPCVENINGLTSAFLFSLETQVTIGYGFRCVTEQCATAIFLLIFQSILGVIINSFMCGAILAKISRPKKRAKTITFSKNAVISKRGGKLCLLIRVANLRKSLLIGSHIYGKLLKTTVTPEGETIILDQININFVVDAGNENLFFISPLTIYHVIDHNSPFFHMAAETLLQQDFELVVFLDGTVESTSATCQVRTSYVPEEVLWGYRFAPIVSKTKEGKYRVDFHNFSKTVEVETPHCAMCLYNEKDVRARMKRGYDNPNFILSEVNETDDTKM
Lmaj promast: reduces viability of Leishmania major promastigotes; AID 1063; 200,000 compounds, 9% hits; resazurin fluorescence viability; inhibition, % at 10 µM; in the data active = inhibition above about 50%;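 note: promastigotes grown with compound for 44 hours at 28 °C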
KCC2 mod: modulators of human KCC2 chloride dependent transport; 190,000 compounds, 2.2% hits; AID 1456; KCC2 cells, thallium flux FluoZin-2 fluorescence; B-score of Tl+ flux slope (higher = more flux/activation; lower = inhibition) at 10 µM;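 active = thallium flux slope and its plate-corrected score both differing from the plate sample mean at a set confidence after two filtering rounds, in either direction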;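 note: slope of fluorescence scaled to starting intensity during 10 to 20 s after thallium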
KCC2 secondary: confirmation of human KCC2 transport modulators; 3,700 compounds, 15% hits; normalised thallium flux (F/F0 slope) at 10 µM; shares compounds with KCC2 mod; HEK293-KCC2, thallium flux, FluoZin2 fluorescence; stronger effect = higher value;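 active = thallium flux slope above the same plate's solvent-only control mean plus 3 SD; inconclusive = the two replicate wells disagree; inactive = no significant difference from solvent-only control wells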
KCC2 bumet counter: bumetanide-insensitive thallium flux in KCC2 cells with ouabain, counter-screen; shares compounds with KCC2 mod; HEK293-KCC2 + bumetanide/ouabain, thallium flux FluoZin2; stronger effect = higher value; normalized thallium flux at 10 µM; 3,700 compounds, 49% hits; AID 1714;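 active = thallium entry rate above the same plate's blocked-transporter control wells by more than 3 SD; inconclusive = the two repeat wells disagree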;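 note: raw slope of fluorescence over initial fluorescence between 10 and 20 s after thallium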
KCC2 sec2: KCC2 (human) modulation, second secondary assay; HEK293-KCC2, thallium flux FluoZin2 fluorescence; actives lie on both sides; F/F0 rise rate, 10–20 s post-thallium; 3,700 compounds, 23% hits; normalized thallium flux at 10 µM; shares compounds with KCC2 mod;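 active = thallium flux slope more than 3 SD above or below the plate's solvent-only control mean, mostly below; inconclusive = the two repeat wells disagreed; inactive = no significant shift from solvent-only controls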;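 note: raw slope with 0.1% DMSO as baseline and bumetanide as block control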
HEK counter1: acts in parental HEK cells, KCC2 counter-screen; HEK293 parental cells, thallium flux FluoZin2, ouabain; baseline-ratio fluorescence slope, 10–20 s after thallium; thallium flux rate (normalised fluorescence) at 10 µM; 3,700 compounds, 46% hits; shares compounds with KCC2 mod;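 active = thallium flux rate significantly above the same plate's solvent-only control wells, beyond their mean plus 3 SD; inconclusive = the two replicate wells gave conflicting results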
KCC2 retest ouab: confirmation of human KCC2 modulators with ouabain; 3,700 compounds, 48% hits; AID 1717; HEK293-KCC2, thallium flux FluoZin2 fluorescence; bidirectional: low = inhibitor, high = activator; raw Tl+ flux slope (below DMSO = inhibition, above = activation) at 10 µM; shares compounds with KCC2 mod;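 active = thallium flux slope beyond 3 SD from same-plate DMSO control mean in most replicates, usually higher, sometimes lower; inconclusive = repeat tests gave conflicting results; inactive = no significant difference from controls in most replicates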;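 note: slope of initial-normalized fluorescence between seconds 10 and 20 after thallium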
HEK counter2: parental HEK flux effect, counter-screen 2; shares compounds with KCC2 mod; HEK293 parental, thallium flux FluoZin-2 fluorescence slope; thallium flux slope at 10 µM; 3,700 compounds, 33% hits;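 active = thallium flux slope above the same plate's solvent-control mean plus 3 SD in both duplicate wells; inconclusive = duplicate wells that disagreed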;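 note: run without ouabain in cells lacking the KCC2 cotransporter; slope of fluorescence scaled to its starting value between 10 and 20 s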
Starred values were filed as active, the others as inactive; i = inactive; ? = inconclusive; . = no result shown. Hits are enriched below; roughly 12% of the tested compounds scored in any of these assays.

SMILES	INS promoter inh	Insulin prom up	WT yeast gro inh	ROMK mod	Lmaj promast	KCC2 mod	KCC2 secondary	KCC2 bumet counter	KCC2 sec2	HEK counter1	KCC2 retest ouab	HEK counter2
CCn1c(CNC(=O)COc2ccc(C(C)C)cc2)nnc1SCC(=O)Nc1cc(F)ccc1C	.	-0.15	-22.1	.	12.3	.	0.00809	0.00639	0.0346	?	0.017*	0.0119
Cc1ccc(CSc2nc3sc(C)c(C)c3c(=O)n2Cc2ccco2)cc1	-12.9	-0.1	22.9	.	1.8	9.36*	0.00725	0.0187*	0.039*	0.0241*	0.031*	0.023*
COC(=O)C1=C(C)N(C2CCCCC2)C(=O)C1	-16.2	-0.39	-6.2	.	-4.9	6.24*	0.00699	0.0068	0.0288	0.00698	0.0189	0.00903
CCOC(=O)CNC(=O)Nc1cc(C(C)(C)C)nn1-c1ccccc1	25.0	0.3	-3.9	.	-2.9	0.621	.	.	.	.	.	.
O=C(N/N=C/c1ccc2cccc(OCc3ccccc3)c2n1)c1ccc(Cl)cc1	.	-0.76	4.5	0.738	68.4*	4.9*	0.0224*	0.0482*	0.0306	0.014*	0.0247*	?
NC1=NC(=O)CC(C(=O)NCCc2ccccc2)S1 (stereo not given)	18.9	-0.17	0.9	0.0931	-0.4	0.315	.	.	.	.	.	.
CC(C)(C)NC(=O)C(=O)NNC(=O)c1cccc(Br)c1	.	1.03	2.7	0.211	-4.5	33*	0.00965*	0.0539*	0.0466*	0.0474*	0.0502*	0.0283*
Cc1cc(C)n2ncnc2n1	-11.1	0.99	6.6	0.841	0.3	-0.0711	.	.	.	.	.	.
CC(=O)Nc1cccc(/C(C)=N/NS(=O)(=O)c2ccccc2)c1	.	0.07	-2.0	-0.125	-3.4	0.185	.	.	.	.	.	.
Cc1ccc2c(CC(=O)N3CCN(S(=O)(=O)c4cccs4)CC3)coc2c1	-30.9	.	8.3	-2.81	4.7	-4.06	.	.	.	.	.	.
CCOC(=O)C1CCN(C(=O)C(=O)N2CCC(C(=O)OCC)CC2)CC1	34.3	1.1	-2.6	.	-1.6	-1.83	.	.	.	.	.	.
OC(COC1CCCCC1)CN1CCN(c2ccccc2)CC1 (stereo not given)	62.2	0.07	-2.2	.	20.3	-0.238	.	.	.	.	.	.
CC(=O)N1CCN(C(=S)c2ccc(N(C)C)cc2)CC1	-6.7	-0.78	9.6	0.269	-8.2	.	.	.	.	.	.	.
C=CCNC(=S)N/N=C/c1ccc(C(F)(F)F)cc1	.	0.12	-3.9	-1.97	-3.1	3.55*	0.0117	0.0158*	0.0359	?	?	?
COc1ccc(-c2oc3ccccc3c(=O)c2OC(C)=O)cc1	.	0.76	20.0	0.429	36.9	54.9*	0.0224*	0.0904*	0.0412	?	0.0706*	?
COc1ccc(NC(=S)NC(=O)c2csnn2)cc1	.	-0.59	-1.9	.	-2.6	138*	0.0887*	0.11*	0.125*	0.125*	0.124*	0.124*
CCC(C)n1c(SCC(=O)NC(=O)c2cccn2C)nc2ccccc2c1=O (stereo not given)	.	-0.44	25.0	-1.6	15.6	21.9*	0.0159*	0.0964*	0.0372	0.0372*	0.0424*	0.0166*
Cc1c(NC(=S)N2CCN(c3cccc(Cl)c3)CC2)c(=O)n(-c2ccccc2)n1C	.	0.08	13.5	-0.681	0.3	-0.457	.	.	.	.	.	.
NC(=O)c1ccccc1N/C=C/C(=O)c1ccc(F)cc1	20.5	0.34	-3.1	.	2.6	-3.57	.	.	.	.	.	.

Compound activity as filed in PubChem.
